The panel holds about 79,000 compounds, 15% with a hit somewhere; the sample as a whole holds those more often. A number with no mark means an inactive call. The source made the active and inactive calls. No stated cut-off is given here; in the data, active means growth inhibition above about 70%; inactive means the rest.

The nature of one experiment: NCI Yeast Anticancer Drug Screen. Data for the rad18 strain (AID 177). The following applies: S. cerevisiae rad18 mutant growth inhibition; at 1.2 µM; stronger effect = higher value. Put shortly: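 Growth of the mutant yeast strain after compound exposure, normalised to vehicle-only cultures.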
Turning to `COc1ccc2nc(N/N=C/c3sccc3C)cc(C)c2c1`, the growth inhibition was 5%.
On the same count and under the same terms, the value for `O=C(O)/C=C\C(=O)NNc1ccc(Br)cc1` was -2%; that for `S=c1[nH]nc(Cc2ccccc2)c(=S)[nH]1` was 9%.
Take `COc1ccc2nc3cccc([N+](=O)[O-])c3c(NCCCO)c2c1`: the growth inhibition was 96% (active).
Same read-out and setting: the value for `CCN(CC)CCSc1c2ccccc2nc2cc(NCC(=O)Nc3ccccc3-c3ccccc3NC(=O)CNc3ccc4c(SCCN(CC)CC)c5ccccc5nc4c3)ccc12` was 16%.
Take `Cc1ccc(N(C=O)c2c([N+](=O)[O-])cc([N+](=O)[O-])c3c2=[N+]([O-])CN=3)cc1`: the growth inhibition was 0%.
On the same count and under the same terms, the value for `COc1ccc(C(=O)OCCc2ccccc2)cc1` was 3%; that for `COc1ccc(C(=O)NCCN(C)C)c2nc3ccccc3cc12` was 19%.
Take `NCC(O)CSCc1ccc(Cl)cc1` (centres undefined): the growth inhibition is -5%.
As to `CN(C)/N=N/c1nc[nH]c1C(N)=O`, the growth inhibition was -3%.
For `O=c1[nH]c(=O)n(CCCO)cc1F`, the growth inhibition was -18%.
Take `COc1ccc(/C(=N/O)c2ccccc2C2=Nc3ccccc3C(NCc3ccccc3)O2)cc1C` (centres undefined): the growth inhibition is 0%.
On the same count and under the same terms, the value for `CCCC(=O)OC(OC(=O)CCC)c1ccc([N+](=O)[O-])o1` was 1%.
Same read-out and setting: the value for `O=C(/C(=C/c1ccccc1)CBr)c1ccccc1` was 6%; that for `O=C(Cc1ccccc1F)NC1=C(Cl)C(=O)c2ccccc2C1=O` was 29%; that for `Cc1cccc(N2CCN(C(=O)/C(=C/c3ccccc3)NC(=O)c3ccccc3)CC2)c1` was -2%.
For the compound `c1cc(Nc2ccc3c(c2)OCO3)c2cc(C3CCCCC3)ccc2n1`, the growth inhibition was -3%.
On the same count and under the same terms, the value for `Cc1ccc2nc(N/N=C/c3ccc(C)s3)cc(C)c2c1` was -8%.
Still for that read-out and setting: the figure for `COc1cc(NCCCCCNC(C)C)c2ncccc2c1Cl` is -1%.
On the same count and under the same terms, the figure for `COc1ccc2cc(CN3CCC(C4CCN(Cc5ccc6cc(OC)ccc6c5)CC4)CC3)ccc2c1` is 0%; for `CC(=O)O/N=C/c1c2ccccc2cc2ccccc12` it is 0%; for `CC[C@@]1(OC(=O)CN(C)C)C(=O)OCc2c1cc1n(c2=O)Cc2cc3ccccc3nc2-1` it is 1%.
Regarding `CC1(C)CC(=O)C(C(CC(c2ccccc2)c2cc3c(cc2O)OCO3)C2=C(O)CC(C)(C)CC2=O)=C(O)C1` (centres undefined), the growth inhibition is -2%.
The same measure, in the same setting: the value for `CCCCCCC(CCl)c1sc(-c2csc(CCNC(=O)OC(C)(C)C)n2)nc1C(=O)OC` (centres undefined) was -2%; that for `CCOC(=O)C1=C(C)NC(C)=C(C(=O)OCC)C1c1cccc([N+](=O)[O-])c1` was 5%.
On the same count and under the same terms, the figure for `Cc1ccc2c(/C=C/c3ccc(N(C)C)cc3)ccnc2c1C` is 1%; for `O=C1C(Br)=CC(Br)(Br)C=C1Br` it is -4%.

Staying with this experiment, now noted: S. cerevisiae rad18 mutant growth inhibition; at 3.7 µM; stronger effect = higher value.
In the case of `COc1ccc2nc(N/N=C/c3sccc3C)cc(C)c2c1`, the growth inhibition was 16%.
The same measure, in the same setting: the value for `O=C(O)/C=C\C(=O)NNc1ccc(Br)cc1` was 95% (active); that for `S=c1[nH]nc(Cc2ccccc2)c(=S)[nH]1` was 3%.
The same measure, in the same setting: the figure for `COc1ccc2nc3cccc([N+](=O)[O-])c3c(NCCCO)c2c1` is 96% (active).
Same read-out and setting: the figure for `CCN(CC)CCSc1c2ccccc2nc2cc(NCC(=O)Nc3ccccc3-c3ccccc3NC(=O)CNc3ccc4c(SCCN(CC)CC)c5ccccc5nc4c3)ccc12` is 12%.
As to `Cc1ccc(N(C=O)c2c([N+](=O)[O-])cc([N+](=O)[O-])c3c2=[N+]([O-])CN=3)cc1`, the growth inhibition was 14%.
The same measure, in the same setting: the value for `COc1ccc(C(=O)OCCc2ccccc2)cc1` was 3%; that for `COc1ccc(C(=O)NCCN(C)C)c2nc3ccccc3cc12` was 17%; that for `NCC(O)CSCc1ccc(Cl)cc1` (centres undefined) was -1%.
Same read-out and setting: the value for `CN(C)/N=N/c1nc[nH]c1C(N)=O` was 0%; that for `O=c1[nH]c(=O)n(CCCO)cc1F` was -6%; that for `COc1ccc(/C(=N/O)c2ccccc2C2=Nc3ccccc3C(NCc3ccccc3)O2)cc1C` (centres undefined) was 0%.
On to `CCCC(=O)OC(OC(=O)CCC)c1ccc([N+](=O)[O-])o1`, for which the growth inhibition is 14%.
`O=C(/C(=C/c1ccccc1)CBr)c1ccccc1`: the growth inhibition is 22%.
On the same count and under the same terms, the figure for `O=C(Cc1ccccc1F)NC1=C(Cl)C(=O)c2ccccc2C1=O` is 6%; for `Cc1cccc(N2CCN(C(=O)/C(=C/c3ccccc3)NC(=O)c3ccccc3)CC2)c1` it is 0%.
Turning to `c1cc(Nc2ccc3c(c2)OCO3)c2cc(C3CCCCC3)ccc2n1`, the growth inhibition is -7%.
The same measure, in the same setting: the figure for `Cc1ccc2nc(N/N=C/c3ccc(C)s3)cc(C)c2c1` is -1%.
For the compound `COc1cc(NCCCCCNC(C)C)c2ncccc2c1Cl`, the growth inhibition was -4%.
Same read-out and setting: the value for `COc1ccc2cc(CN3CCC(C4CCN(Cc5ccc6cc(OC)ccc6c5)CC4)CC3)ccc2c1` was 0%; that for `CC(=O)O/N=C/c1c2ccccc2cc2ccccc12` was -1%; that for `CC[C@@]1(OC(=O)CN(C)C)C(=O)OCc2c1cc1n(c2=O)Cc2cc3ccccc3nc2-1` was 12%.
Take `CC1(C)CC(=O)C(C(CC(c2ccccc2)c2cc3c(cc2O)OCO3)C2=C(O)CC(C)(C)CC2=O)=C(O)C1` (centres undefined): the growth inhibition is 5%.
As to `CCCCCCC(CCl)c1sc(-c2csc(CCNC(=O)OC(C)(C)C)n2)nc1C(=O)OC` (centres undefined), the growth inhibition was 2%.
Turning to `CCOC(=O)C1=C(C)NC(C)=C(C(=O)OCC)C1c1cccc([N+](=O)[O-])c1`, the growth inhibition is 32%.
Turning to `Cc1ccc2c(/C=C/c3ccc(N(C)C)cc3)ccnc2c1C`, the growth inhibition is -9%.
Still for that read-out and setting: the figure for `O=C1C(Br)=CC(Br)(Br)C=C1Br` is -13%.

Source of the values: PubChem BioAssay (NCI).
